Activity calls are given as the source filed them.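 The calls were made as follows: active = compound whose remaining NAD level is above about 45 nM (limit read from the data); inactive = the rest.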
Molecular target: NAD(+) hydrolase SARM1 (Homo sapiens) (UniProt Q6SZW1)
Test: blocking NAD cleavage by SARM1 SAM-TIR – cell lysate, NAD-Glo luminescence (AID 1508614);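 also: higher remaining NAD means stronger inhibition of SARM1 NADase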
Settings: SAM-TIR HEK293T lysate NADase, at 1 µM, active compounds read high

Chain of NAD(+) hydrolase SARM1 (Homo sapiens) (Q6SZW1 whole entry, looked up): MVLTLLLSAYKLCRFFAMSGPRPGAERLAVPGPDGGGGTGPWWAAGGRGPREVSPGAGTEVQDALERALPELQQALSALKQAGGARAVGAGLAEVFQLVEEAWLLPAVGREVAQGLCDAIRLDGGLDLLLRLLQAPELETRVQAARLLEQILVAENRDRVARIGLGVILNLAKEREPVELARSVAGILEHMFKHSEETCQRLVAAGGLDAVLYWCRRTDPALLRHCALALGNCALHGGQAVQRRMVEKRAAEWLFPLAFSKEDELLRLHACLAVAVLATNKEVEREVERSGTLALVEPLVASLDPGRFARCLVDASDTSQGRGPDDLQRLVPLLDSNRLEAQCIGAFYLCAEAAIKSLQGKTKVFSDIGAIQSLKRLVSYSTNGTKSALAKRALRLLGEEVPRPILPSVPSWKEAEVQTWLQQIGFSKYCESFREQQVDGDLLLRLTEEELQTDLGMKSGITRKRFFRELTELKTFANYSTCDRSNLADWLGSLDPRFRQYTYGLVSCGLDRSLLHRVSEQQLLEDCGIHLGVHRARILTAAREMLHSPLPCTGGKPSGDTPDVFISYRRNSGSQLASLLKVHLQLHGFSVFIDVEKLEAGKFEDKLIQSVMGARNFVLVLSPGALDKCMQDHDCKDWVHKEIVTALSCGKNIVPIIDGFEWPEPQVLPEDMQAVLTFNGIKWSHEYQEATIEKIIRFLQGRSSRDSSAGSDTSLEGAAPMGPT

Remaining NAD, inactive:
COc1ccc(CN(CCN(C)C)c2ccccn2)cc1 18 nM, O=C(O)c1ccccc1Nc1cccc(C(F)(F)F)c1 10 nM, C[n+]1cc2c3c(ccc2c2ccc4cc5c(cc4c21)OCO5)OCO3 10 nM, C=CCc1ccccc1OCC(O)CNC(C)C (centres undefined) 10 nM, CC(=O)Nc1ccc(O)cc1 10 nM, CN(C)CCCN1c2ccccc2Sc2ccc(C(F)(F)F)cc21 10 nM, CN(C)CCC=C1c2ccccc2C=Cc2ccccc21 10 nM, COc1ccccc1OCC(O)CO (centres undefined) 10 nM, Cc1[nH]c(C)c(Cl)c(=O)c1Cl 10 nM, Nc1ccc(C(=O)O)c(O)c1 10 nM, CCN(CC)C(=O)N1CCN(C)CC1 10 nM, O=C(O)c1cn(-c2ccc(F)cc2)c2cc(N3CCNCC3)c(F)cc2c1=O 14 nM, CN(C)[C@@H]1C(=O)C(C(N)=O)=C(O)[C@@]2(O)C(=O)C3=C(O)c4c(O)ccc(Cl)c4[C@@H](O)[C@H]3C[C@@H]12 10 nM, CCN(CC)C(C)CN1c2ccccc2Sc2ccccc21 (centres undefined) 10 nM, CCN(CC)CCOCCOC(=O)C1(c2ccccc2)CCCC1 10 nM, COc1ccc(CCN2CCC(Nc3nc4ccccc4n3Cc3ccc(F)cc3)CC2)cc1 10 nM, C[C@]12CCC(=O)C=C1C=C[C@@H]1[C@@H]2CC[C@@]2(C)[C@H]1CC[C@@]21CCC(=O)O1 10 nM, COc1cccc2c1C(=O)c1c(O)c3c(c(O)c1C2=O)C[C@@](O)(C(=O)CO)C[C@@H]3O[C@H]1C[C@H](N)[C@H](O)[C@H](C)O1 10 nM, O=C(N[C@H](CO)[C@H](O)c1ccc([N+](=O)[O-])cc1)C(Cl)Cl 10 nM, C/C=C/c1ccc(OC)cc1 10 nM, CNC[C@H](O)c1ccc(O)c(O)c1 10 nM, CO[C@@]12[C@H](COC(N)=O)C3=C(C(=O)C(C)=C(N)C3=O)N1C[C@@H]1N[C@@H]12 10 nM, Cc1nnc(SCC2=C(C(=O)O)N3C(=O)[C@@H](NC(=O)Cn4cnnn4)[C@H]3SC2)s1 10 nM, CN(C)CCC(c1ccccc1)c1ccccn1 (centres undefined) 10 nM, COC(=O)[C@@H]1[C@H]2C[C@H]3c4[nH]c5ccccc5c4CCN3C[C@@H]2CC[C@@H]1O 10 nM, Cc1ccc(C(=O)Nc2ccc(S(=O)(=O)O)c3cc(S(=O)(=O)O)cc(S(=O)(=O)O)c23)cc1NC(=O)c1cccc(NC(=O)Nc2cccc(C(=O)Nc3cc(C(=O)Nc4ccc(S(=O)(=O)O)c5cc(S(=O)(=O)O)cc(S(=O)(=O)O)c45)ccc3C)c2)c1 10 nM, N[C@@H](Cc1ccc(O)c(O)c1)C(=O)O 10 nM, C[C@]12CC[C@@H]3c4ccc(O)cc4CC[C@H]3[C@@H]1C[C@@H](O)[C@@H]2O 10 nM, O=C1NCC2(CCN(CCc3ccccc3)CC2)O1 10 nM, O=C(O)CN1C(=O)c2cccc3cccc(c23)C1=O 13 nM, COc1ccnc(CS(=O)c2nc3ccc(OC(F)F)cc3[nH]2)c1OC (centres undefined) 10 nM, C=CC(N)CCC(=O)O (centres undefined) 10 nM, CC(=O)Oc1ccc(C(c2ccc(OC(C)=O)cc2)c2ccccn2)cc1 10 nM, CCN(CC)CCNC(=O)c1cc(S(C)(=O)=O)ccc1OC 10 nM, CC(C)(Oc1ccc(CCNC(=O)c2ccc(Cl)cc2)cc1)C(=O)O 10 nM, CCCCNc1ccc(C(=O)OCCN(C)C)cc1 10 nM, NC(N)=N/N=C/c1c(Cl)cccc1Cl 10 nM, O=C(Nc1ccc([N+](=O)[O-])cc1Cl)c1cc(Cl)ccc1O 10 nM, O=C1C(=O)c2ccccc2C(O)=C1C1CCC(c2ccc(Cl)cc2)CC1 (centres undefined) 10 nM

Source: PubChem BioAssay
